Results reported in PubChem BioAssay (NCATS).
Records with an inconclusive call do not appear. Entries that show only a call come without a potency. Unmarked numbers belong to inactive results. The source made the active and inactive calls. Unless noted, calls come from the whole dose curve; as a rule, active = well fitted curve in the direction sought with a large enough effect; inconclusive = small, poorly fitted or top-dose-only effect, or another doubt; inactive = no such curve, though single readings can be large; an effect the other way counts as inactive or inconclusive.

Key:
[1] = qHTS to identify inhibitors of the type 1 interferon - major histocompatibility complex class I in skeletal muscle: primary screen against the NCATS Pharmaceutical Collection (AID 1347407);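 note: luminescence of HiBiT knocked into endogenous HLA-B as interferon-induced MHC class I level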
Outline: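 Cells were seeded with 4 ng/ml IFN-beta, incubated 1 h, then dosed with compounds over eight 1:5 steps up to 46 uM final. After 24 h at 37 C, HiBiT lytic reagent was added and luminescence read after 10 min lysis in the dark.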

[2] = target: Protein phosphatase 1D (Homo sapiens) (UniProt O15297); assay: RapidFire Mass Spectrometry qHTS Assay for Modulators of WT P53-Induced Phosphatase 1 (WIP1) (AID 1347424);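 note: amount of dephosphorylated VEPPL-S-QETFS peptide product formed by WIP1; series mostly up to about 63 µM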
Chain of Protein phosphatase 1D (Homo sapiens) (O15297 whole entry, looked up): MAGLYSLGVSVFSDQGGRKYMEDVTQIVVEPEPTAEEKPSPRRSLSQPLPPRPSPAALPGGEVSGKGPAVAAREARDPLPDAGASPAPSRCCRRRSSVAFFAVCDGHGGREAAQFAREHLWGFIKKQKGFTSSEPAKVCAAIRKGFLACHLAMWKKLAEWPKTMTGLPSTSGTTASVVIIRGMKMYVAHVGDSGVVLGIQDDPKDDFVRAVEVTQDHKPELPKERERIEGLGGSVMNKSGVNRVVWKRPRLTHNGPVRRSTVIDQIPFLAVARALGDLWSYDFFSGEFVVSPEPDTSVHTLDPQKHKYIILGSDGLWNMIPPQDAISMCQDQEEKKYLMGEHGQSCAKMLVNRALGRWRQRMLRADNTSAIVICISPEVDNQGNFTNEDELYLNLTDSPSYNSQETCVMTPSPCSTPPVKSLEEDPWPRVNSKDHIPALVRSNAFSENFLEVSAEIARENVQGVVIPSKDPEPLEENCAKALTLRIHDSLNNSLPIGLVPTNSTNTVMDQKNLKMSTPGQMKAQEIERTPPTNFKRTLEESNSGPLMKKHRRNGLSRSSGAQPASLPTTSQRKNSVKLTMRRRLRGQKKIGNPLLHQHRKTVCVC
Outline: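 RapidFire mass spectrometry measured dephosphorylated peptide after 5 min room-temperature reaction of 2 uM VEPPL-pS-QETFS with 10 nM WIP1 (50 mM Tris-HCl pH 7.5, 30 mM MgCl2, 0.1 mM EGTA, BSA), following 1 hr compound preincubation; 1 uM isotope-labelled product standard.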

[3] = target: Protein phosphatase 1D (Homo sapiens) (UniProt O15297); assay: Rhodamine-PBP qHTS Assay for Modulators of WT P53-Induced Phosphatase 1 (WIP1) (AID 1347425)
Outline: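 5 nM WIP1 + 10 uM Rh-PBP, 50 mM Tris pH 7.5, 30 mM MgCl2, 1 mM TCEP, 0.1 mM EGTA, BSA; cpds pinned, 1 hr RT; + 10 uM phosphopeptide; fluorescence 1-min reads x 11 min; delta = f1 - f0.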

[4] = Primary qHTS for inhibitors of La Crosse Virus (LACV) - induced cell death in SH-SY5Y cells (AID 1508616);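 note: top concentration of the series differs between compounds; higher means more rescue of cells from virus-induced death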
Outline: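 Screening measures cell viability in LACV-infected SH-SY5Y cultures. Compound was added before virus (0.01 MOI), and ATP was detected by luminescence 6 days later.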

[5] = target: Calcium and integrin-binding protein 1 (Homo sapiens) (UniProt Q99828); assay: Primary qHTS for Identification of Calcium Integrin Binding Protein 1 (CIB1) Competitor (AID 1508620);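 note: GST tagged CIB1 binding a fluorescein labelled alphaIIb integrin peptide tracer; top concentration of the series differs between compounds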
Chain of Calcium and integrin-binding protein 1 (Homo sapiens) (Q99828 whole entry, looked up): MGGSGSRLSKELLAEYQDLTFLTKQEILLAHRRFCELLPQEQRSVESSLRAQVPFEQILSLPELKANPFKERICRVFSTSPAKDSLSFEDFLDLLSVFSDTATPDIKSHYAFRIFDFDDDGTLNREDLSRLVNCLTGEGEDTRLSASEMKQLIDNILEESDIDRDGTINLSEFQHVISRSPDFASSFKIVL
Outline: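 CIB1-GST (1 uM final) and compound incubated 15 min at room temperature before adding FITC-alphaIIb peptide tracer (100 nM final). Competition for binding read by fluorescence polarization (ex 480, em 540) after another 15 min at room temperature.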

[6] = Primary qHTS for small molecule stabilizers of the endoplasmic reticulum resident proteome: Secreted ER Calcium Modulated Protein (SERCaMP) assay (AID 1508630)
Outline: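 The SH-SY5Y reporter protocol was run at 3 concentrations up to 38.3 uM (primary) or 11 concentrations (follow-up): 16 h compound, 100 nM thapsigargin for 4 h, then extracellular luciferase luminescence.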

[7] = A High-Content qHTS Against Drug Library for the Identification of Small Molecules that Inhibit DYT1 Early Onset Primary Dystonia-Associated Cell Pathology (AID 1645839; calls by dose curve; note: series mostly up to about 46 µM)
Outline: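 High-content imaging quantified EGFP-TorsinA mislocalization in HEK293-derived cells inducibly expressing DYT1 mutant torsinA, after 48 h exposure to compound given together with tetracycline induction. Cell count served as a toxicity channel alongside %pathology.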

[8] = target: Cytochrome P450 2D6 (Homo sapiens) (UniProt P10635); assay: Cytochrome P450 family 2 subfamily D member 6 (CYP2D6) small molecule antagonists: luciferase biochemical (cell-free) qHTS assay (AID 1645840; active = well fitted curve in the direction sought with a large enough effect in the repeat runs; an effect the other way counts as inactive or inconclusive; note: nearly all actives have a fitted effect of over 55% in size; note: potency is the fitted concentration of half-maximal effect)
Chain of Cytochrome P450 2D6 (Homo sapiens) (P10635 whole entry, looked up): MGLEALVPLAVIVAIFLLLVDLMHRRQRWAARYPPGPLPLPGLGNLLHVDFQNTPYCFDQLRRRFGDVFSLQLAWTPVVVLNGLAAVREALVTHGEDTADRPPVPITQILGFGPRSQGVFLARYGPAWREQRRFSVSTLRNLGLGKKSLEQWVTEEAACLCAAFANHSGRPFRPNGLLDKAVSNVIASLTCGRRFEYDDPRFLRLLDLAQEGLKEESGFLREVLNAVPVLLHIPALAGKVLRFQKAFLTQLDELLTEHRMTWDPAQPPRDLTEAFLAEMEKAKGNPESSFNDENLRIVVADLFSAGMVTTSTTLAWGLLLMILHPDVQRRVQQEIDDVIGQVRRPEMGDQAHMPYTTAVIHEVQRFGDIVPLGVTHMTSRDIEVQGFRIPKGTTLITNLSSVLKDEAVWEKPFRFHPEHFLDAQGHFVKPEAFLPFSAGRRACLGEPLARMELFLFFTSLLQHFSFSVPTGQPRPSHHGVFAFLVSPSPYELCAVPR
Outline: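 P450-Glo CYP2D6 system: proluciferin substrate converted by enzyme to luciferin, read by luminescence proportional to activity. Enzyme-substrate mix with compound 10 min at room temperature, then NADPH regeneration 1 h before detection reagent.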

[9] = target: Cytochrome P450 2C9 (Homo sapiens) (UniProt P11712); assay: Cytochrome P450 family 2 subfamily C member 9 (CYP2C9) small molecule antagonists: luciferase biochemical (cell-free) qHTS assay (AID 1645842; active = well fitted curve in the direction sought with a large enough effect in the repeat runs; an effect the other way counts as inactive or inconclusive; note: nearly all actives have a fitted effect of over 55% in size; note: potency is the fitted concentration of half-maximal effect)
Chain of Cytochrome P450 2C9 (Homo sapiens) (P11712 whole entry, looked up): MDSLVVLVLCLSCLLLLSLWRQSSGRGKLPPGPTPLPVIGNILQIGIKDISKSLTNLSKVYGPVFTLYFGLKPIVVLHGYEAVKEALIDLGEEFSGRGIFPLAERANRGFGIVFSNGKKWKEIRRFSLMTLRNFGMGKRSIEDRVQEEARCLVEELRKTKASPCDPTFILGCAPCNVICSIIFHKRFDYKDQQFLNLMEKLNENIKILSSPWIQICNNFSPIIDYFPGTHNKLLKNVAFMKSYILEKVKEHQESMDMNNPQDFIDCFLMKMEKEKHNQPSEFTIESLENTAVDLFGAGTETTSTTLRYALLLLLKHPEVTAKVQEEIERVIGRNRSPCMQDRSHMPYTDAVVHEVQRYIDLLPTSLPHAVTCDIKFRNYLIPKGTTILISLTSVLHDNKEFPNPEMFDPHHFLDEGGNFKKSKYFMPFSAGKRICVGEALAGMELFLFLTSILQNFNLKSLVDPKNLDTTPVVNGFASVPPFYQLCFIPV
Outline: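 P450-Glo CYP2C9 system: proluciferin substrate with enzyme in mix containing 0.4% BSA, 10 min at room temperature, then NADPH regeneration solution added and incubated 1 h at 37C. Detection reagent stopped reaction; luminescence read after 20 min as RLU.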

[10] = Confirmatory qHTS for small molecule stabilizers of the endoplasmic reticulum resident proteome: Secreted ER Calcium Modulated Protein (SERCaMP) assay (AID 1508628); note: series mostly up to about 76 µM; nearly all actives have a fitted effect of over 40% in size
Outline: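 GLuc-SERCaMP-expressing SH-SY5Y cells, pretreated 16 h with compound, are challenged with thapsigargin to empty ER calcium stores; after 4 h, coelenterazine is added directly to the medium and luminescence is imaged.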

[11] = qHTS to identify inhibitors of the type 1 interferon - major histocompatibility complex class I in skeletal muscle: primary screen against the NCATS Mechanism Interrogation Plate v5.0 (MIPE) Libary (AID 1347411); note: nearly all actives have a fitted effect of over 65% in size
Outline: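 IFN-beta-driven (4 ng/ml) HLA-B-HiBit expression in CRISPR-tagged C25cl48 myoblasts; compounds 11-pt, 1:3, max 46 uM, 24 hr exposure; lytic NanoLuc complementation luminescence.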

CCOC(=O)n1ccn(C)c1=S
Potency [1]: inactive | Potency [2]: inactive | outcome [3]: inactive | Potency [4]: inactive | Potency [5]: inactive | Potency [6]: inactive | Potency [7]: inactive | Potency [8]: inactive | Potency [9]: inactive

Cc1ncc(CSSCc2cnc(C)c(O)c2CO)c(CO)c1O
Potency [1]: inactive | Potency [2]: inactive | outcome [3]: inactive | Potency [4]: inactive | Potency [5]: inactive | Potency [6]: inactive | Potency [7]: inactive | Potency [9]: 6.17 µM (active)

C[C@H](CCC(=O)O)[C@H]1CC[C@H]2[C@@H]3C(=O)C[C@@H]4CC(=O)CC[C@]4(C)[C@H]3CC(=O)[C@]12C
Potency [1]: inactive | Potency [2]: inactive | outcome [3]: inactive | Potency [4]: inactive | Potency [5]: inactive | Potency [6]: inactive | Potency [7]: inactive | Potency [8]: inactive | Potency [9]: inactive

CCCCC1=NC2(CCCC2)C(=O)N1Cc1ccc(-c2ccccc2-c2nn[nH]n2)cc1
Potency [1]: inactive | Potency [2]: inactive | outcome [3]: inactive | Potency [4]: inactive | Potency [5]: inactive | Potency [6]: inactive | Potency [7]: inactive | Potency [9]: 17.4 µM (active)

c1ccc(-c2ccc(C(c3ccccc3)n3ccnc3)cc2)cc1 (stereo not drawn)
Potency [1]: inactive | Potency [2]: inactive | outcome [3]: inactive | Potency [4]: inactive | Potency [5]: inactive | Potency [10]: inactive | Potency [8]: 0.246 µM (active) | Potency [9]: 0.0245 µM (active)

CC(Cc1ccccc1)(NC(=O)CN)c1ccccc1 (stereo not drawn)
Potency [1]: inactive | Potency [2]: inactive | outcome [3]: inactive | Potency [4]: inactive | Potency [5]: inactive | Potency [6]: inactive | Potency [7]: inactive

COc1c(C)c2c(c(O)c1C/C=C(\C)CCC(=O)O)C(=O)OC2
Potency [1]: inactive | Potency [11]: inactive | Potency [2]: inactive | outcome [3]: inactive | Potency [5]: inactive | Potency [6]: inactive | Potency [7]: inactive | Potency [8]: inactive | Potency [9]: inactive

COc1ccc(C2C(=O)c3ccccc3C2=O)cc1
Potency [1]: inactive | Potency [2]: inactive | outcome [3]: inactive | Potency [4]: inactive | Potency [5]: inactive | Potency [6]: inactive | Potency [7]: inactive | Potency [9]: inactive

CC1(C)O[C@@H]2C[C@H]3[C@@H]4C[C@H](F)C5=CC(=O)C=C[C@]5(C)[C@H]4[C@@H](O)C[C@]3(C)[C@]2(C(=O)CO)O1
Potency [1]: inactive | Potency [11]: inactive | Potency [2]: inactive | outcome [3]: inactive | Potency [4]: inactive | Potency [5]: inactive | Potency [6]: inactive | Potency [7]: inactive

COC(=O)[C@@H]1CC2=CC(=O)CC[C@]2(C)[C@@]23O[C@@H]2C[C@@]2(C)[C@@H](CC[C@@]24CCC(=O)O4)[C@H]13
Potency [1]: inactive | Potency [11]: inactive | Potency [2]: inactive | outcome [3]: inactive | Potency [4]: inactive | Potency [5]: inactive | Potency [6]: inactive | Potency [7]: inactive | Potency [9]: inactive
